Records with an inconclusive call do not appear. Active and inactive are the calls of the source. Calls follow the shape of the dose curve; as a rule, active = well fitted curve in the direction sought with a large enough effect; inconclusive = small, poorly fitted or top-dose-only effect, or another doubt; inactive = no such curve, though single readings can be large; an effect the other way counts as inactive or inconclusive.

For 23 molecules, outcome and Potency results are on record in PubChem BioAssay (NCATS).

For test [1], the target named is Methanococcus maripaludis chaperonin (MmCpn) (UniProt Q6LX38). Briefly: High-Throughput Screening for Modulators of Cytosolic Chaperonin Activity: MmCpn Primary Screen (AID 488978).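 Also: 50 nM MmCpn enzyme hydrolysing 30 µM ATP at 37 °C.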 A digest of the protocol: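 MmCpn (50 nM final) was preincubated with compound 5 min at RT, then 30 uM ATP (final) was added and the reaction ran 10 min at 37C. ADP produced was detected by Transcreener HTRF (ex 320 nm; em 590/665 nm).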

Test [2] addresses D(1A) dopamine receptor (Homo sapiens) (UniProt P21728). Kind of test: HTS Assay for Allosteric Agonists of the Human D1 Dopamine Receptor: Primary Screen for Potentiators (AID 488982). A digest of the protocol: (§1)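 Tetracycline-induced HEK293 T-REx cells force-coupled to calcium signalling were incubated overnight at 30 C and dye-loaded at room temperature. Calcium flux over 180 s after compound addition flagged agonists; a further 180 s read after EC20 dopamine flagged potentiators.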

For test [3] the target is unchanged. Briefly: HTS Assay for Allosteric Agonists of the Human D1 Dopamine Receptor: Primary Screen for Antagonists (AID 488983).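 Also: calcium flux response to an EC80 dopamine challenge measured with no-wash dye; nearly all actives have a fitted effect of over 65% in size.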 Also: potency is read from the fitted curve at half-maximal effect. In outline: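 Calcium flux readout, no-wash dye, inducible HEK293 T-REx D1 line (force-coupled). Compound added after 10 s baseline, 180 s kinetic read; then dopamine at EC80, further 180 s read.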
Test [4] has as its target ATP-dependent 6-phosphofructokinase (Trypanosoma brucei brucei) (UniProt O15648). Kind of test: qHTS Assay to Find Inhibitors of T. brucei phosphofructokinase: hit validation (AID 492961).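 Also: luminescence reports ADP formed as PFK phosphorylates fructose-6-phosphate with ATP; series mostly up to about 51 µM.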 A digest of the protocol: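 Reaction: 0.1 M triethanolamine pH 8.0, 5 mM MgCl2, F6P 0.5 mM, ATP 0.1 mM, PFK 1.25 nM, 45 min RT. Read-out: ADP-Glo luminescence. Analysis: concentration-response fits, classed by r2 and efficacy.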
On the technique in general: Quantitative high-throughput screening tests each substance at several concentrations.

Test [5] can be described thus: Validation screen for small molecules that induce genotoxicity in human embryonic kidney (HEK293T) cells expressing luciferase-tagged ELG1 (AID 493106). Also: potency is read from the fitted curve at half-maximal effect. A digest of the protocol: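 qHTS format; 2,000 HEK293T ELG1-luc cells/well; 23 nL compound via pin tool; 16 hr, 37 °C/5% CO2; ONE-Glo, 30 min RT; luminescence read.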
Test [6] has as its target Transient receptor potential cation channel subfamily V member 1 (Homo sapiens) (UniProt Q8NER1). Kind of test: HTS Assay for Compounds that Act as Enhancers of the Vanilloid Receptor 1 (AID 488979). A digest of the protocol:
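TRPV1-expressing cells loaded with Fluo-8 calcium dye; compounds added and calcium influx read kinetically for 3 min (agonist phase), then capsaicin at EC20 added and read 2 min more for enhancement. Fluorescence ex 480/em 520 nm.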

The target in test [7] is D(1A) dopamine receptor (Homo sapiens) (UniProt P21728). Kind of test: HTS Assay for Allosteric Agonists of the Human D1 Dopamine Receptor: Primary Screen for Agonists (AID 488981). In outline:
as §1

Test [8] addresses ATPase family AAA domain-containing protein 5 (Homo sapiens) (UniProt Q96QE3). Briefly: Validation screen for small molecules that inhibit ELG1-dependent DNA repair in human embryonic kidney (HEK293T) cells expressing luciferase-tagged ELG1 (AID 493107). Also: nearly all actives have a fitted effect of over 70% in size. Also: potency is read from the fitted curve at half-maximal effect. A digest of the protocol: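 ELG1-luciferase HEK293T reporter; 5-fluorouridine + compound/DMSO, 16 hr, 37 °C, 5% CO2; ONE-Glo 30 min RT; luminescence read, qHTS format.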

The target of test [9] is Thyrotropin receptor (Homo sapiens) (UniProt P16473). Briefly: qHTS Assay for Antagonists of the Thyroid Stimulating Hormone Receptor (AID 488980). Also: series mostly up to about 58 µM. In outline: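 HEK293 cells transfected with human TSHR, suspended in HEPES-buffered HBSS with 70 uM RO 20-1724, were treated with compounds plus TSH at EC80 (4 nM final). cAMP was measured by competitive HTRF (cryptate anti-cAMP antibody, cAMP-d2 acceptor).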
Thyrotropin receptor (Homo sapiens), sequence (P16473 whole entry, looked up): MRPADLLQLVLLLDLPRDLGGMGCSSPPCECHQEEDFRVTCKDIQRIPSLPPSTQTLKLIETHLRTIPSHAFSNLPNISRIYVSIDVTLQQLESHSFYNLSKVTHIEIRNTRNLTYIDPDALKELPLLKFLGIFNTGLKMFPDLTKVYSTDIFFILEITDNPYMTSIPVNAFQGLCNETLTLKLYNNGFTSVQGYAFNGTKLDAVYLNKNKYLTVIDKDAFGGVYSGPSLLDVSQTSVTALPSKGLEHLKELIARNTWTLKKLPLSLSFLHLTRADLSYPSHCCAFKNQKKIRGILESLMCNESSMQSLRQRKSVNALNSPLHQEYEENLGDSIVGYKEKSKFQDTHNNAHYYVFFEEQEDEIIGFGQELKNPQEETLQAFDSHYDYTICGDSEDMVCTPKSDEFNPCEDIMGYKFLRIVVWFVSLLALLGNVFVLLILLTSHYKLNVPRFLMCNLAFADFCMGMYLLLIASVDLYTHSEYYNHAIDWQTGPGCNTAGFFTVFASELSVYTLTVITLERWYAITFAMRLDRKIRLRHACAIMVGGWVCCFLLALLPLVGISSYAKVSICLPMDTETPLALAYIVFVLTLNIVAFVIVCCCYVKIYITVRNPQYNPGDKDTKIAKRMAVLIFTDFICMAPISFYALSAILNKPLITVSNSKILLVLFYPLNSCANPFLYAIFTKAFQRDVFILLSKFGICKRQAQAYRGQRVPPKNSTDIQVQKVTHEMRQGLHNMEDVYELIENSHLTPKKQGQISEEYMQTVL

Methanococcus maripaludis chaperonin (MmCpn), sequence (Q6LX38 1-543): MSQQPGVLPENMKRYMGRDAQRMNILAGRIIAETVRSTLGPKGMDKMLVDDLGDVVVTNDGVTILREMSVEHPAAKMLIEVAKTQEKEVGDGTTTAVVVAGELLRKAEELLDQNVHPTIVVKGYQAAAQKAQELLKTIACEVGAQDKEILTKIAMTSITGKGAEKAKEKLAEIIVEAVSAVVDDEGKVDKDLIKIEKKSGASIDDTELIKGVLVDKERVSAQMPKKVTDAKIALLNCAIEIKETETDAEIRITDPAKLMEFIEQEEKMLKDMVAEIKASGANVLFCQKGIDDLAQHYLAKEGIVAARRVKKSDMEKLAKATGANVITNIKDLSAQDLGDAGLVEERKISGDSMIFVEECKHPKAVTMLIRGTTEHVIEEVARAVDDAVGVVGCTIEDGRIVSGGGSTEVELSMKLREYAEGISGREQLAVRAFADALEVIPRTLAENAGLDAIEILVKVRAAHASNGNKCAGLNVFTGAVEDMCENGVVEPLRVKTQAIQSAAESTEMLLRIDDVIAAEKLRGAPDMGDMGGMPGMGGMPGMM
ATP-dependent 6-phosphofructokinase (Trypanosoma brucei brucei), sequence (O15648 whole entry, looked up): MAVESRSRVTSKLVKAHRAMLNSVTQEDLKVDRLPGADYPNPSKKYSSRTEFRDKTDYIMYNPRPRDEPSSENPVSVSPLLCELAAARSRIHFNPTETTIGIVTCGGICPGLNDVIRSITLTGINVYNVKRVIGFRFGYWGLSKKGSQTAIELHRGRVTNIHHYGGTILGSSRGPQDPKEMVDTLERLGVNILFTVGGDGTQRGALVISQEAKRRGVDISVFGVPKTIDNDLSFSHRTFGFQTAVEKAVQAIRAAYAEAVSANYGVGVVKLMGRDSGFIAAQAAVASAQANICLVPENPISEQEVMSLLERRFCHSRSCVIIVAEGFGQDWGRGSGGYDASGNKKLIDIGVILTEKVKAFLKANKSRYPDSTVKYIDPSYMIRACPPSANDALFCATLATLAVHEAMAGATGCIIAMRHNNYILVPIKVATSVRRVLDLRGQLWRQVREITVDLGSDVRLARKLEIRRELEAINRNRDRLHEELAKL
ATPase family AAA domain-containing protein 5 (Homo sapiens), sequence (Q96QE3 whole entry, looked up, the tested form may be a part): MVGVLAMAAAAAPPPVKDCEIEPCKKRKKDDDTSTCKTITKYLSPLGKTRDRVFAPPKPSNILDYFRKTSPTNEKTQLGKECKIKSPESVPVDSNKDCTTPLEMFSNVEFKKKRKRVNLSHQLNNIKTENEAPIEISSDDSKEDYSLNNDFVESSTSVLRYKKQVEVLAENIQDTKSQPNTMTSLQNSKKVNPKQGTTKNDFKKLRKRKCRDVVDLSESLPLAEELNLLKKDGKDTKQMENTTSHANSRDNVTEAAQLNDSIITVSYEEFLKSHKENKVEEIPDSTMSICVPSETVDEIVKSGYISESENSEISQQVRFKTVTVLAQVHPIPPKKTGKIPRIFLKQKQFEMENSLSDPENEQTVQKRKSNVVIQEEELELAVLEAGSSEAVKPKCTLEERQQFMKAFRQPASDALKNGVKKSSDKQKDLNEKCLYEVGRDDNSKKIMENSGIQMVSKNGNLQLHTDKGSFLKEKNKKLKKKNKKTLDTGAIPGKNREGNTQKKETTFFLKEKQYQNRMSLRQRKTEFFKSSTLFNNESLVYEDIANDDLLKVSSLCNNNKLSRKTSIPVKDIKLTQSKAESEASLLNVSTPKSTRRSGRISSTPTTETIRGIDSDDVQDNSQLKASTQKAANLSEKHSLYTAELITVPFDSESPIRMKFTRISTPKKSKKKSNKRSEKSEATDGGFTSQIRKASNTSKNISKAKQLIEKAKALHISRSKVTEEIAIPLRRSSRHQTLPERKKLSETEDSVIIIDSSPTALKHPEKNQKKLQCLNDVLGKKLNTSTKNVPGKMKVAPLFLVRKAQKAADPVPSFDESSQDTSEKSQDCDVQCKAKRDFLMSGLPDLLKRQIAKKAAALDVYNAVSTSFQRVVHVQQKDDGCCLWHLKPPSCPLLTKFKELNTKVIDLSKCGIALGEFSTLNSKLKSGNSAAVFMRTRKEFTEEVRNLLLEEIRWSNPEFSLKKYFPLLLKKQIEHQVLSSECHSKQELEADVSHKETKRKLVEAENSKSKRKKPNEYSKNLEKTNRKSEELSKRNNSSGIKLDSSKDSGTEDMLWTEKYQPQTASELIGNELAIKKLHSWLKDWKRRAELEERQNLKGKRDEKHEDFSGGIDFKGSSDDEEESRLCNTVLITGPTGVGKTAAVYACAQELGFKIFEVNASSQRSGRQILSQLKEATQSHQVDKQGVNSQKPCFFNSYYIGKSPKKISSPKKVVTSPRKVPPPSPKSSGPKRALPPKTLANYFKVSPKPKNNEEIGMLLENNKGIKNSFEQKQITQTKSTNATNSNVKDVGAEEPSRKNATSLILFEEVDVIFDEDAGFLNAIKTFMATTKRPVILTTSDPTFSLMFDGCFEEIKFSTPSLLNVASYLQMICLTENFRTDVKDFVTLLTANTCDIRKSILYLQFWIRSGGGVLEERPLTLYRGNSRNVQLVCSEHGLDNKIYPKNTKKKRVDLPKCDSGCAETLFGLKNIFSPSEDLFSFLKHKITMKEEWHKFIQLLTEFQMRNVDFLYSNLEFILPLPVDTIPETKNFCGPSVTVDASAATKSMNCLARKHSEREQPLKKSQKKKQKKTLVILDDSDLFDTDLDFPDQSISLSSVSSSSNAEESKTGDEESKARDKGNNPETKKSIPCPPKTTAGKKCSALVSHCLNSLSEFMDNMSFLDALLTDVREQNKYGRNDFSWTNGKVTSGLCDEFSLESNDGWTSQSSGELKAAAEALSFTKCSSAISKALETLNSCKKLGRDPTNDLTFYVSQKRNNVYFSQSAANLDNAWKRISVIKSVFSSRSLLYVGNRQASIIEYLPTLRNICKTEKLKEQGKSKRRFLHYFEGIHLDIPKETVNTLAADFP
Transient receptor potential cation channel subfamily V member 1 (Homo sapiens), sequence (Q8NER1 whole entry, looked up): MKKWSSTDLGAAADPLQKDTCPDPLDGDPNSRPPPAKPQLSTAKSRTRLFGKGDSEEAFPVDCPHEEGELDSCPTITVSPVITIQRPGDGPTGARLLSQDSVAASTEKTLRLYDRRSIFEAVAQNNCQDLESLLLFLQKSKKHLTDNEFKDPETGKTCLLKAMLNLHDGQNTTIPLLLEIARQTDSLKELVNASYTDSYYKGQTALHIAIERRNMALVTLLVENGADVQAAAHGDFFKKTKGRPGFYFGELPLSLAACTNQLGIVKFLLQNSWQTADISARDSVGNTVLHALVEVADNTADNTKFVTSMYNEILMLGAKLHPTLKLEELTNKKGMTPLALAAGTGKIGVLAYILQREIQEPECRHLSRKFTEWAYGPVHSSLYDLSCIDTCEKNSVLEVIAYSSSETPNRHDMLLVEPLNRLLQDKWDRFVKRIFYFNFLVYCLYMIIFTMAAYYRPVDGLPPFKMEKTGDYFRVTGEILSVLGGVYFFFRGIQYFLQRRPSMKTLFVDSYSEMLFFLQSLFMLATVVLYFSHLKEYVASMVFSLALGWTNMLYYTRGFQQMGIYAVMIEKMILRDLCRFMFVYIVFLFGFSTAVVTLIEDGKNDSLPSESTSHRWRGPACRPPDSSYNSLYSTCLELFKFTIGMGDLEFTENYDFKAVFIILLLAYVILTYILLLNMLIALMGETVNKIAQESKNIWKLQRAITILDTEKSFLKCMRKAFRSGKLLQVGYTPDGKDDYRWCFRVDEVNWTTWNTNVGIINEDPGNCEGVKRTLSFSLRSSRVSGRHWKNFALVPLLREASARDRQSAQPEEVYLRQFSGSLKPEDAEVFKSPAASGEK
D(1A) dopamine receptor (Homo sapiens), sequence (P21728 whole entry, looked up): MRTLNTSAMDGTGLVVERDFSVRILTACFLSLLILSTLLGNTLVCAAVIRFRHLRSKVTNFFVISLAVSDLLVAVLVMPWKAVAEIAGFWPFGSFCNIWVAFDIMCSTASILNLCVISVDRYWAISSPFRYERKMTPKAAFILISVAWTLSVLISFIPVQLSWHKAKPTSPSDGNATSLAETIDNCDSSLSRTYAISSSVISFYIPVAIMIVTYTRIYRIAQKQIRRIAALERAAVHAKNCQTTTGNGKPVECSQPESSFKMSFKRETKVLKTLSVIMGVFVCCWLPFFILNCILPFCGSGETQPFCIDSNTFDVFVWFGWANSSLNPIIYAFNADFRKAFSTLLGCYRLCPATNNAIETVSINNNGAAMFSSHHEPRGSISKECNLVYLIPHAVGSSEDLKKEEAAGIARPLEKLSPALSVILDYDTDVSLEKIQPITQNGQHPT

In the case of `CN(C)CCCN1c2ccccc2Sc2ccccc21`, the molecule was called inactive in [1] and in [4]. For the same molecule, the Potency result in test [2] and in test [5] was “inactive” throughout. Besides, in test [3], the Potency was 5.01 µM (active).

On to `COc1cc(C(=O)OCCCN2CCCN(CCCOC(=O)c3cc(OC)c(OC)c(OC)c3)CC2)cc(OC)c1OC`, for which the outcome in [6] was inactive. Further, the Potency entry in test [7] and in [2] was “inactive” each time. Further, the Potency in test [5] was 16.4 µM (active).

`CCc1c(C)[nH]c2c1C(=O)C(CN1CCOCC1)CC2` (centres undefined): the call in test [1] and in [6] was inactive. Also, the Potency entry in [7], in test [2], in test [5] and in test [8] was “inactive” throughout. For the same molecule, in test [3], the Potency is 14.1 µM (active).

For the molecule `CCCC(C(=O)OCCN(CC)CC)(c1ccccc1)c1ccccc1`, the outcome in test [1], in test [6] and in test [4] was inactive. For the same molecule, the Potency entry in [7], in test [2], in test [3] and in test [5] was “inactive” in each case.

Turning to `NC(=Nc1ccccc1)Nc1ccccc1`, the call in test [4] was inactive.

Turning to `O=C1CC2(CCCC2)CC(=O)N1CCCCN1CCN(c2ncccn2)CC1`, the molecule was classed as inactive in [1], in test [6] and in test [9]. The Potency result in [7], in test [3], in test [5] and in test [8] was “inactive” each time.

In the case of `CCC(=O)c1ccc2c(c1)N(CCCN(C)C)c1ccccc1S2`, the outcome in test [1] was inactive. Further, the Potency entry in test [7], in test [2], in test [5] and in [8] was “inactive” throughout. The Potency in test [3] was 0.891 µM (active).

`C[C@]12CCC(=O)C=C1CC[C@@H]1[C@@H]2C(=O)C[C@@]2(C)[C@H]1CC[C@]2(O)C(=O)CO`: the outcome in test [6] and in [9] was inactive. Moreover, the Potency entry in [7], in test [2] and in [5] was “inactive” each time.

Regarding `CC(C(=O)O)c1ccc(CC2CCCC2=O)cc1` (centres undefined), the molecule was called inactive in [1], in test [6] and in test [4]. Further, the Potency entry in test [7], in test [2], in test [3], in test [5] and in test [8] was “inactive” throughout.

In the case of `FC(F)(F)c1ccccc1-n1ccnc1`, the call in test [1], in [6] and in test [4] was inactive. Further, the Potency result in test [7], in [2], in test [3], in test [5] and in test [8] was “inactive” in each case.

`Fc1ccc(C(c2ccc(F)cc2)N2CCN(C/C=C/c3ccccc3)CC2)cc1`: the outcome in test [1], in test [6] and in test [9] was inactive. For the same molecule, the Potency result in test [7], in test [2] and in test [5] was “inactive” each time. For the same molecule, the Potency in test [8] is 23.1 µM (active).

As for `CNCCCN1c2ccccc2CCc2ccccc21`, the call in test [1], in test [9] and in test [4] was inactive. Also, the Potency entry in [7], in [2], in test [5] and in test [8] was “inactive” throughout.

With `CN1C[C@H](C(=O)N[C@]2(C)O[C@@]3(O)[C@@H]4CCCN4C(=O)[C@H](Cc4ccccc4)N3C2=O)C[C@@H]2c3cccc4[nH]cc(c34)C[C@H]21`, the result in test [1] was inactive. Besides, the Potency entry in test [7] and in [5] was “inactive” throughout.

`COc1ccc2c(c1OC)C(=O)O[C@@H]2[C@H]1c2c(cc3c(c2OC)OCO3)CCN1C`: the Potency result in test [7], in [2], in test [3], in test [5] and in [8] was “inactive” throughout.

Take `CN1CCN(CC(=O)N2c3ccccc3C(=O)Nc3cccnc32)CC1`: the outcome in [1] and in test [6] was inactive. The Potency entry in test [7], in [3] and in test [5] was “inactive” throughout.

`Brc1c(NC2=NCCN2)ccc2nccnc12`: the result in [1] was inactive. In addition, the Potency result in test [7], in [2], in [3], in [5] and in test [8] was “inactive” each time.

For `Cc1scc2c1N(C(=O)CN1CCN(C)CC1)c1ccccc1NC2=O`, the outcome in test [6] was inactive. The Potency entry in [7], in test [5] and in test [8] was “inactive” in each case.

Regarding `c1cc(CN2CCCCC2)cc(OCCCNc2nc3ccccc3s2)c1`, the result in [1] and in test [4] was inactive. For the same molecule, the Potency entry in [7], in [2], in test [5] and in [8] was “inactive” throughout.

Take `COc1cc(Cc2cnc(N)nc2N)cc(OC)c1OC`: the result in [6] and in [9] was inactive. The Potency entry in test [7], in test [2] and in test [3] was “inactive” each time.

With `COCCOC(=O)C1=C(C)NC(C)=C(C(=O)OC(C)C)C1c1cccc([N+](=O)[O-])c1` (centres undefined), the result in test [1], in test [6] and in test [9] was inactive. The Potency result in test [7], in test [2] and in [5] was “inactive” each time. Besides, the Potency in test [8] is 11.6 µM (active).

Turning to `CN(C)C/C=C(/c1ccc(Br)cc1)c1cccnc1`, the call in test [9] and in [4] was inactive. In addition, the Potency entry in test [7], in test [2], in test [5] and in [8] was “inactive” each time. The Potency in [3] is 12.6 µM (active).

On to `NC(Cc1ccc(Cl)cc1)C(=O)O` (centres undefined), for which the call in test [1], in test [6] and in [9] was inactive. For the same molecule, the Potency entry in [7], in [2], in [3], in test [5] and in [8] was “inactive” in each case.

As for `CN(C)CCCN1c2ccccc2Sc2ccc(C(F)(F)F)cc21`, the call in [1], in test [9] and in test [4] was inactive. The Potency entry in test [7], in [2] and in test [5] was “inactive” throughout.
